High-throughput results from PubChem BioAssay.
PfHsp40 yeast – rescue of yeast from PfHsp40 toxicity, primary screen, S. cerevisiae, ATP luminescence. S. cerevisiae expressing PfHsp40, growth rescue. growth rescue, % at 12.5 µM. 0.68% of 340,000 active. AID 504582, 2011; in the data active = growth rescue above about 28%, passing the limit was not always enough;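 note: yeast W303a lacking pdr1 and pdr3 grown in galactose medium; growth measured after three days at 30 °C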
Sa RN4220 lethal – growth inhibition of S. aureus RN4220, primary screen, OD600; 0.33% of 330,000 active; inhibition, % (test concentration not listed); 16 h; in the data active = inhibition above about 85%;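 note: plate controls were untreated cells for no effect and reference antibiotic for full effect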
Mtb bLac sens – beta-lactam sensitization of Mtb H37Rv, H37Rv; M. tuberculosis H37Rv growth with meropenem, percent inhibition; inhibition, % at 25 µM; 0.27% of 330,000 active; call rule not given here;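 note: growth measured after seven days incubation then overnight dye step; 0% = bacteria only wells and 100% = bacteria with antibiotic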
ugtP null kill – growth inhibition of ugtP-null S. aureus, primary screen, RN4220 ugtP deletion, OD600 | 16 h | AID 1259309, 2017 | growth inhibition, % (test concentration not listed) | 0.54% of 330,000 active; in the data active = growth inhibition above about 68%;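 note: plate controls were untreated wells for no effect and antibiotic for full effect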
Vc quorum ag – inducers of Vibrio cholerae quorum light production without autoinducers, primary screen, BH1578 luxS cqsA deficient, single point | V. cholerae BH1578 lux reporter, luminescence, 6 h | activation, % at 18.7 µM | 0.16% of 350,000 active | AID 588436, 2011; in the data active = activation mostly above about 9.7%, no sharp cut-off
An asterisk follows results filed as active; i = inactive; ? = inconclusive; · = not tested or not shown; ! = not confirmed by another sample. Most compounds without a hit are left out; they make up all but 1.2% or so of the library.

SMILES	PfHsp40 yeast	Sa RN4220 lethal	Mtb bLac sens	ugtP null kill	Vc quorum ag
O=C(NC1CC=CCC(CC(=O)N(CCO)Cc2ccccc2)C(=O)NC(c2ccccc2)COC1=O)OCC1c2ccccc2-c2ccccc21 (stereo unspecified)	·	8	·	-1	·
O=c1c(Cl)nc2cc(Cl)ccc2n1CCNc1ncc(C(F)(F)F)cc1Cl	-2	33	100	96*	i
COc1ccc2c(c1)C1C(CO2)C(c2ccccc2)[C@]2(C)C(=O)NC(C)C(=O)N12 (stereo partly specified)	·	2	·	-5	·
Cc1c(C2(O)CCCCC2)[nH]c2cc(C(F)(F)F)ccc12	?	-5	9	-4	i
COc1ccc(C(=O)Nc2ccc3ccccc3c2)c(OC)c1	60*	-3	84	21	i
COc1c(CC=C(C)C)c(O)cc2oc(=O)c3c4ccc(O)cc4oc3c12	·	15	-2	-3	0
Cc1[nH]n2c(=O)cc(-c3ccc([N+](=O)[O-])cc3)nc2c1-c1ccccc1	0	86*	98	75	0
Cc1ccnc2c1ccc1c(C)ccnc12	82*	28	80	38	-3
Cn1cc(C(=O)c2cccc(Cl)c2)cc1/C=N\O	30*	·	-8	·	0
COc1ccccc1/C=C1\S/C(=N/NC(=O)c2cccc(Br)c2)NC1=O	142*	68	76	58	0
COc1cc(O)oc1C=Nc1ccc(Cl)cc1	0	-2	-5	-7	26*
COc1ccccc1NCC(=O)NN=C(C)c1cccs1	·	0	·	-4	·
O=C1C(Cl)=C(Nc2ccccc2O)C(=O)N1CCc1ccccc1	142*	3	62	1	0
O=C1NCC(Cc2ccc(O)cc2)N(CC2CCCCC2)C1=O (stereo unspecified)	·	8	·	4	·
CCOc1ccc(/C=C2\SC(=S)N(NS(=O)(=O)c3ccc(C)cc3)C2=O)cc1OC	13	86*	1	85	i
N#C/C(=C(/O)c1ccc([N+](=O)[O-])o1)c1nc2ccccc2[nH]1	0	19	82	22	35*
CCCOC(=O)CC1C(=O)NCCN1Cc1cc(OC)cc(OC)c1 (stereo unspecified)	40*	13	-7	8	-1
CCCCCCCCN1C(CC(=O)OCC)c2cc(C(F)(F)F)ccc2S1(=O)=O (stereo unspecified)	·	0	·	10	·
O=C(NN=Cc1c[nH]c2ccccc12)c1cc(-c2cccc3ccccc23)n[nH]1	·	-10	·	-5	·
CCOc1ccc(CC(=O)C2C(=O)CC(C)(C)CC2=O)cc1OCC	-3	4	0	-1	-6
Cc1ccc(NC(=O)c2cc(N3C(=O)CCC3=O)ccc2N2CCOCC2)cc1	0	4	-2	0	0
O=C(NN=Cc1cc([N+](=O)[O-])ccc1O)c1ccc2c(c1)OCCO2	·	90*	·	68	·
CC1(C)CC(=O)C(C(=O)Cc2ccccc2[N+](=O)[O-])C(=O)C1	29*	2	2	1	0
COc1ccc(C2C(C(C)=O)=C(C)N=c3sc(=Cc4ccc5c(c4)OCO5)c(=O)n32)cc1 (stereo unspecified)	·	3	·	0	·
COc1ccc(NC(=O)CSc2nnc(-c3ccncc3)n2C)cc1	-1	2	-8	-1	0
SMILES	PfHsp40 yeast	Sa RN4220 lethal	Mtb bLac sens	ugtP null kill	Vc quorum ag
O=C(NC(Cc1ccc(O)cc1)C(=O)O)c1ccncc1 (stereo unspecified)	·	0	·	-5	·
Cc1nc2c(c(=O)c3ccccc3n2C)c(=O)n1C1CCCCCC1	1	6	-2	-3	-1
c1ccc(-c2ccc(OCCCn3cncn3)cc2)cc1	269*	11	5	6	i
O=C(Nc1ccc(Nc2ccccc2)cc1)C(Cl)(Cl)Cl	33*	-7	4	-4	0
COc1ccc(-c2nnn(CC#N)n2)cc1OC	0	7	74	9	i
C=CCc1ccc(OCCOc2ccc(C=Nn3cnnc3)cc2OCC)c(OC)c1	·	3	·	3	·
CN(C)c1ccc(C=Nc2cc(-c3ccccc3)nn2-c2ccccc2)cc1	·	4	·	5	·
Cc1ccc2cc(C3C(C#N)=C(N)Oc4c3ccc3cccnc43)c(=O)[nH]c2c1 (stereo unspecified)	0	6	2	10	0
Cc1ccc(CC(=O)O/N=C(\N)c2ccccn2)cc1	-1	5	9	7	0
COc1ccccc1C(=O)Nc1cccc(NC(=O)c2ccccc2C)c1	2	·	-6	·	0
O=c1c2ccccc2nc(/C=C/c2ccc(O)c(O)c2)n1-c1ccccc1	0	11	4	-20	i
COc1ccc(-c2cn[nH]c2-c2ccc(OCc3ccccc3)cc2O)cc1	115*	2	5	8	0
O=C(NNC(=O)c1cc(Cl)ccc1O)c1cccc(S(=O)(=O)N2CCOCC2)c1	475*	11	-1	0	-6
N#CC(=NNc1ccccc1F)c1nc(-c2ccccc2)cs1	·	5	·	-4	·
N#Cc1nc(-c2ccc(Cl)cc2)oc1NCCc1ccccn1	67*	-5	-4	7	i
COc1ccccc1NC(=S)NNC(=O)c1ccccc1	29*	3	12	8	i
COc1cccc2c1C(=O)c1c(O)c3c(c(O)c1C2=O)C[C@@](O)(C(=O)CO)C[C@@H]3O[C@H]1C[C@H](N)[C@H](O)[C@H](C)O1	146*	·	97	·	0
O=C(N/N=C/c1c(O)n(-c2ccccc2Cl)c(=O)c2ccccc12)C1COc2ccccc2O1 (stereo unspecified)	4	-2	6	4	0
CCOc1ccc(CCNC(=O)c2ccc(CS(=O)Cc3ccc(Cl)cc3)o2)cc1 (stereo unspecified)	0	-8	-5	95*	i
CN1CCN(c2ccc(NC(=S)NC(=O)/C=C/c3ccco3)cc2)CC1	-1	0	1	89*	0
O=C(O)CC1S/C(=N/N=Cc2ccc(-c3ccccc3[N+](=O)[O-])o2)NC1=O (stereo unspecified)	·	3	·	3	·
C[C@]12CC[C@H](O)CC1=CCC1C2CC[C@@]2(C)C1CC[C@@H]2OCc1ccccc1 (stereo partly specified)	-1	-2	10	11	7
CCN1C(=O)NC(c2ccc(Br)cc2)C(C(C)=O)=C1C (stereo unspecified)	·	1	·	5	·
Cc1cccc(-c2nnc(NC(=O)c3ccc(Cl)cc3)o2)c1	0	99*	?	95*	-2
CC1=CC(=O)C(C(C)C)=CC1=NOS(=O)(=O)c1ccccc1	·	3	·	3	·
COc1ccc(C(=O)N/N=C/c2ccc(OC)c(COc3ccc(F)cc3)c2)cc1	1	·	1	·	i
O=C(NCCc1ccccc1)c1ccc(CS(=O)Cc2cccc(Cl)c2)o1 (stereo unspecified)	-1	-6	1	87*	0
